Several values for one entry are separate records, joined by “and”; a condition that tells them apart may be missing. Equal values may be shown once. Read-outs that look alike come from different tables or passages of the source.
Assays:
[1] = system: DAPK1; details: concentration: 1 μM, replicates: in singlicate, n = 1
[2] = system: DAPK2; details: concentration: 1 μM, replicates: in singlicate, n = 1
[3] = system: DAPK3; details: concentration: 1 μM, replicates: in singlicate, n = 1
[4] = system: T1, DCAMKL1; details: concentration: 1 μM, replicates: in singlicate, n = 1
T1 construct: gene DCLK1

[5] = system: T2, DCAMKL2; details: concentration: 1 μM, replicates: in singlicate, n = 1
T2 construct: gene DCLK2

[6] = system: T3, DCAMKL3; details: concentration: 1 μM, replicates: in singlicate, n = 1
T3 construct: gene DCLK3

[7] = system: DDR1; details: concentration: 1 μM, replicates: in singlicate; n = 1
[8] = system: DDR2; details: concentration: 1 μM, replicates: in singlicate, n = 1
[9] = system: T4, DLK; details: concentration: 1 μM, replicates: in singlicate, n = 1
T4 construct: gene MAP3K12

[10] = system: T5, DMPK2; details: concentration: 1 μM, replicates: in singlicate, n = 1
T5 construct: gene CDC42BPG
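Note: KINOMEscan kinase panel screen.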

Row | Compound | %Inh ([1]; 1 µM) | %Inh ([2]; 1 µM) | %Inh ([3]; 1 µM) | %Inh ([4]; 1 µM) | %Inh ([5]; 1 µM) | %Inh ([6]; 1 µM) | %Inh [7] | %Inh ([8]; 1 µM) | %Inh ([9]; 1 µM) | %Inh ([10]; 1 µM) | %Inh [1] | %Inh [2] | %Inh [3] | %Inh [4] | %Inh [5] | %Inh [6] | %Inh [8] | %Inh [9] | %Inh [10]
1 | NCCNS(=O)(=O)c1ccc(-c2ccnc3[nH]ccc23)cc1 [GSK977617] | 94% and 90.7% | 91.4% and 86% | 98.5% and 97.6% | 50% and 52% | 34% and 28% | 58% and 39% | 0% | 12% and 8% | 48% and 40% | 78% and 71% | – | – | – | – | – | – | – | – | –
2 | O=C(NOCC1CC1)c1ccc(F)c(F)c1Nc1ccc(I)cc1Cl | – | – | – | – | – | – | 0% | – | – | – | 1% | 0% | 0% | 0% | 0% | 0% | 0% | 1% | 0%
3 | CCc1nc(-c2cccc(C)c2)c(-c2ccnc(NCc3ccccc3)c2)s1 | – | – | – | – | – | – | 14% | – | – | – | 2% | 10% | 0% | 10% | 8% | 0% | 18% | 0% | 5%
4 | COc1ccc(Nc2nccc(N3CCC(NC(=O)Nc4cccc(C(C)=O)c4)C3)n2)cc1 (centres unmarked) [GSK1379731] | – | – | – | – | – | – | 12% | – | – | – | 0% | 0% | 0% | 0% | 0% | 0% | 14% | 0% | 2%
5 | Cl.Nc1ncnc2occ(-c3ccc(NC(=O)Nc4cc(C(F)(F)F)ccc4F)cc3)c12 [SB-707548] | – | – | – | – | – | – | 100% | – | – | – | 24% | 14% | 14% | 17% | 4% | 0% | 98.3% | 21% | 24%

Reference: PMC5540273 (PLoS ONE, 2017)
